Assay results as given in PubChem BioAssay (EPA / NIEHS).
Records with an inconclusive call do not appear. Active and inactive are the calls of the source. Rule for the calls: active = hit-call score of the fitted dose curve at least 0.9, where 1 is the maximum; inconclusive = response in the unintended direction; inactive = score below 0.9.

Columns and labels:
[1] = biological target: human Protein Tyrosine Phosphatase Non-receptor Type 4 (PTPN4), PTPN4 (gene 5775) (UniProt P29074); assay: NVS_ENZ_hPTPN4: NovaScreen (NVS) Enzymatic Assay for human Protein Tyrosine Phosphatase Non-receptor Type 4 (PTPN4) (AID 2283208)
Chain of human Protein Tyrosine Phosphatase Non-receptor Type 4 (PTPN4), PTPN4 (gene 5775) (P29074 whole entry, looked up): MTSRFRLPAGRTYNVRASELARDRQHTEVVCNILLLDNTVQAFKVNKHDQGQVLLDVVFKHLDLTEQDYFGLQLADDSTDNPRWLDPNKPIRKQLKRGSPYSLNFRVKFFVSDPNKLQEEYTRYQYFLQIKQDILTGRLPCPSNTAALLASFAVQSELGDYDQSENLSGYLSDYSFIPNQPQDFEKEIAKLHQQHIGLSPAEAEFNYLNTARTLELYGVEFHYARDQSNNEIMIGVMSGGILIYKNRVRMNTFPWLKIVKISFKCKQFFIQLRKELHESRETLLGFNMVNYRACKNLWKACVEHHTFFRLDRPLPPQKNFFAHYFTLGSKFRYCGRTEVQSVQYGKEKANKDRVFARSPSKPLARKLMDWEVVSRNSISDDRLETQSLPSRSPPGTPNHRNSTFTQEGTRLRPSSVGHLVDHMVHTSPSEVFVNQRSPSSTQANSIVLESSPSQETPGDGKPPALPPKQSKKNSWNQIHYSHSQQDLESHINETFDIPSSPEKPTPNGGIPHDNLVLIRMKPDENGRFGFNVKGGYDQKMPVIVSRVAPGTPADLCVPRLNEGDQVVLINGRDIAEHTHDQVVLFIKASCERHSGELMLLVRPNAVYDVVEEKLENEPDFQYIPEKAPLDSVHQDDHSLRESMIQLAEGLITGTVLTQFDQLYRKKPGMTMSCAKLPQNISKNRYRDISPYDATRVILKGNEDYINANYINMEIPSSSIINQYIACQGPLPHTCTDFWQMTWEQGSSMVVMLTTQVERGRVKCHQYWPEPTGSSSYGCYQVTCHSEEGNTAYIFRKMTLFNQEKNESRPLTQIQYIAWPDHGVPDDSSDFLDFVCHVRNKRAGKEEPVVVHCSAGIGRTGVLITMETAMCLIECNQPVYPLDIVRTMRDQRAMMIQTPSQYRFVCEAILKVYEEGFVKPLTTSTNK
In short: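 Cell-free assay of PTPN4 expressed in Sf9 cells, using a fluorescent substrate with product separated by mobility shift; read 1.33 h after dosing. Single-point screen at 25 uM, then concentration-response up to 50 uM. Loss of signal relative to DMSO.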

[2] = biological target: human Protein Tyrosine Phosphatase Non-receptor Type 1 (PTPN1), PTPN1 (gene 5770) (UniProt P18031); assay: NVS_ENZ_hPTPN1: NovaScreen (NVS) Enzymatic Assay for human Protein Tyrosine Phosphatase Non-receptor Type 1 (PTPN1) (AID 2283201)
Chain of human Protein Tyrosine Phosphatase Non-receptor Type 1 (PTPN1), PTPN1 (gene 5770) (P18031 whole entry, looked up): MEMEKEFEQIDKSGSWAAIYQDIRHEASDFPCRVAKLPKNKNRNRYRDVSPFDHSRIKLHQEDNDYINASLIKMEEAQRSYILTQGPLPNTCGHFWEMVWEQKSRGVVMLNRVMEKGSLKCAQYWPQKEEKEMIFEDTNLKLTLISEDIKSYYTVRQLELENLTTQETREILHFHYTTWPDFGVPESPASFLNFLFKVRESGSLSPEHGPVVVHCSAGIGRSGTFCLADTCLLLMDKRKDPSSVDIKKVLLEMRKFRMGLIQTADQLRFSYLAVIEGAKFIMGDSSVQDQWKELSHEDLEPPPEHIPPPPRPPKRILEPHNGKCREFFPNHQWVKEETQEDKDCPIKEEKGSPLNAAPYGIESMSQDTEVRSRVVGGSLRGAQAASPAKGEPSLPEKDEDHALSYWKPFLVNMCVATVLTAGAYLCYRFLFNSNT
Experimental: NVS_ENZ_hPTPN1 is a biochemical, single-readout assay that uses extracted gene-proteins in a cell-free assay. Measurements were taken 1.33 hours after chemical dosing in a 384-well plate.NVS_ENZ_hPTPN1 is one of one assay component(s) measured or calculated from the NVS_ENZ_hPTPN1 assay. It is designed to make measurements of enzyme activity, a form of enzyme reporter, as detected with fluorescence intensity signals by Fluorescence and electrophoretic mobility shift technology.Data from the assay component NVS_ENZ_hPTPN1 was analyzed into 1 assay endpoint. This assay endpoint, NVS_ENZ_hPTPN1, was analyzed in the positive analysis fitting direction relative to DMSO as the negative control and baseline of activity. Using a type of enzyme reporter, loss-of-signal activity can be used to understand changes in the enzymatic activity as they relate to the gene PTPN1. Furthermore, this assay endpoint can be referred to as a primary readout, because this assay has produced multiple assay endpoints where this one serves a enzymatic activity function. To generalize the intended target to other relatable targets, this assay endpoint is annotated to the phosphatase intended target family, where the subfamily is non-receptor tyrosine phosphatase.
Binding assays used specific radioligands (tritiated, iodinated) with non-radioactive competitive displacement ligands in agonist or antagonist protocols (as indicated) and various reference compounds and inhibitors to titrate specific binding to receptors and transporters. Most enzyme assays (CYPs, kinases, phosphatases, proteases, HDACs) used recombinant protein and specific substrates (fluorescence mostly, some colorimetric and radioactive) and inhibitors, followed by a biochemical separation of substrate and product. All assays for the biochemical HTS were initially run in duplicate at a single concentration (10 uM for CYP450 assays and 25 uM for all others). […]

[3] = biological target: Tyrosine-protein phosphatase non-receptor type 12 (Homo sapiens) (UniProt Q05209); assay: NVS_ENZ_hPTPN12: NovaScreen (NVS) Enzymatic Assay for human Protein Tyrosine Phosphatase Non-receptor Type 12 (PTPN12) (AID 2283204)
Chain of Tyrosine-protein phosphatase non-receptor type 12 (Homo sapiens) (Q05209 whole entry, looked up): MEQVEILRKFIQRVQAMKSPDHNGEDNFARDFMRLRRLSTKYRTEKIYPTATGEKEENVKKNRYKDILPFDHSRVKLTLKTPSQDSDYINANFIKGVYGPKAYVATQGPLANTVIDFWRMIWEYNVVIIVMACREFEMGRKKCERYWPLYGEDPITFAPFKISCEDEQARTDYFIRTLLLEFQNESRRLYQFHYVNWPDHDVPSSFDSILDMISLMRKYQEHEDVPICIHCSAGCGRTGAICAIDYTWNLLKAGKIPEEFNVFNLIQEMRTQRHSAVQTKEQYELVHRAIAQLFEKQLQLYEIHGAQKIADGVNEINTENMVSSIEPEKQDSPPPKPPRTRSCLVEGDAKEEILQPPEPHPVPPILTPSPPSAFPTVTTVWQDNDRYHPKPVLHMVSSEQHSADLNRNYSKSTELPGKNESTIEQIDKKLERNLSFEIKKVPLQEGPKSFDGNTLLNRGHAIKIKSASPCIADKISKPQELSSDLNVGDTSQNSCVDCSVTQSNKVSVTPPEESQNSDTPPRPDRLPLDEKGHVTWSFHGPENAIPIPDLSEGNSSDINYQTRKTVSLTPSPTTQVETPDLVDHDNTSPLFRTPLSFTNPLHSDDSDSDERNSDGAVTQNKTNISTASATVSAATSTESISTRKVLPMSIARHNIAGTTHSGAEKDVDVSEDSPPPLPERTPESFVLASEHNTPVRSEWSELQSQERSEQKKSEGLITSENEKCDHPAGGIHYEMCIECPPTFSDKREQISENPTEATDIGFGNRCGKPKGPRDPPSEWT
In short: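 Single-concentration duplicates (25 uM) preceded singleton concentration-response up to 50 uM for chemicals passing threshold. Cell-free recombinant PTPN12 activity was read 1.33 h after dosing via fluorescence after mobility-shift separation; loss of signal versus DMSO.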

[4] = biological target: Tyrosine-protein phosphatase non-receptor type 14 (Homo sapiens) (UniProt Q15678); assay: NVS_ENZ_hPTPN14: NovaScreen (NVS) Enzymatic Assay for human Protein Tyrosine Phosphatase Non-receptor Type 14 (PTPN14) (AID 2283206)
Chain of Tyrosine-protein phosphatase non-receptor type 14 (Homo sapiens) (Q15678 whole entry, looked up): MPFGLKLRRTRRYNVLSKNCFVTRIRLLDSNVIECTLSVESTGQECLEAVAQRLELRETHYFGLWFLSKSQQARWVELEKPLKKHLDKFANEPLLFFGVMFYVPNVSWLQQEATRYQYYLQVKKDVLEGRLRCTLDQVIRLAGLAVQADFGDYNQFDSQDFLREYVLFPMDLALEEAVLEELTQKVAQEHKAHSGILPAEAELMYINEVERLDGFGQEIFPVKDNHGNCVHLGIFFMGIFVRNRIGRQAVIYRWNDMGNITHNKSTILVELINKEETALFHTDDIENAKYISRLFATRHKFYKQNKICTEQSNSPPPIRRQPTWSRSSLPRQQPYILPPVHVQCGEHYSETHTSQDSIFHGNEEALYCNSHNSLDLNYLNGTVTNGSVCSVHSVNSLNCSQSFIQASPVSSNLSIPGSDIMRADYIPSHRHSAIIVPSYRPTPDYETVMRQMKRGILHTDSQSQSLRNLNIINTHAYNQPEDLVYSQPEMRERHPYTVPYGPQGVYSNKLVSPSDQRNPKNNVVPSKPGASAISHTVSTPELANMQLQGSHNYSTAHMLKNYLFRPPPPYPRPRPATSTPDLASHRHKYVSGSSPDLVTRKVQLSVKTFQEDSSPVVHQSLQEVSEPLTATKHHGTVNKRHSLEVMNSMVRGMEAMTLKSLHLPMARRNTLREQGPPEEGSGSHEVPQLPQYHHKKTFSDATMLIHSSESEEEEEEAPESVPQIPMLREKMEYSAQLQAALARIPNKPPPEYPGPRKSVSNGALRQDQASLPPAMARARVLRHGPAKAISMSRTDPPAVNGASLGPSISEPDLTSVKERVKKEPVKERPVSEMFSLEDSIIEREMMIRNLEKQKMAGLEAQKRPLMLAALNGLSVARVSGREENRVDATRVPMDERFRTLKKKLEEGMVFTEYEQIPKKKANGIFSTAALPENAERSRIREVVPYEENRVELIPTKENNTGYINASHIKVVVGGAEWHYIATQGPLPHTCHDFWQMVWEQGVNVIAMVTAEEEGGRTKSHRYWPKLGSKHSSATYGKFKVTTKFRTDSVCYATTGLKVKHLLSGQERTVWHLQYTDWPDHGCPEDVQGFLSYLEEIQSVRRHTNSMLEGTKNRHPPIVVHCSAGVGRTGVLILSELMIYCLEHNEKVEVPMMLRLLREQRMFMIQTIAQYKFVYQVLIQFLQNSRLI
In short: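 Cell-free recombinant human PTPN14 with fluorescent substrate, read 0.5 h after dosing by fluorescence and electrophoretic mobility shift separating substrate from product. Primary screen at 25 uM in duplicate; hits run to 50 uM maximum; loss of signal versus DMSO.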

[5] = biological target: Serine/threonine-protein phosphatase PP1-alpha catalytic subunit (Homo sapiens) (UniProt P62136); assay: NVS_ENZ_hPPP1CA: NovaScreen (NVS) Enzymatic Assay for human Protein Phosphatase 1 Aatalytic subunit Alpha (PPP1CA) (AID 2283200)
Chain of Serine/threonine-protein phosphatase PP1-alpha catalytic subunit (Homo sapiens) (P62136 whole entry, looked up): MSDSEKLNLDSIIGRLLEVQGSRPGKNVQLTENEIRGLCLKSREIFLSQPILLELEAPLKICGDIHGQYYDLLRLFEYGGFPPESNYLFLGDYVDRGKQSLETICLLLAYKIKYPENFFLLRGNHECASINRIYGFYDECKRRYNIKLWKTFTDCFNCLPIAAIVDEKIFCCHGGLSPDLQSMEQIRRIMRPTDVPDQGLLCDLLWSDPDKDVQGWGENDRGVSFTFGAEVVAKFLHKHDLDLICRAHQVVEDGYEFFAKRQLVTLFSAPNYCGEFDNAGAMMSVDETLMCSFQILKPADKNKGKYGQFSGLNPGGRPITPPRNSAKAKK
In short: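 Recombinant enzyme activity read by fluorescence with electrophoretic mobility shift separating substrate from product, 1.33 h after dosing; loss of signal vs DMSO baseline. Primary screen in duplicate at 25 uM; actives retested in concentration-response up to 50 uM.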

[6] = biological target: human Protein Phosphatase, Mg2+/Mn2+ Dependent 1A (PPM1A), PPM1A (gene 5494) (UniProt P35813); assay: NVS_ENZ_hPPM1A: NovaScreen (NVS) Enzymatic Assay for human Protein Phosphatase, Mg2+/Mn2+ Dependent 1A (PPM1A) (AID 2283198)
Chain of human Protein Phosphatase, Mg2+/Mn2+ Dependent 1A (PPM1A), PPM1A (gene 5494) (P35813 whole entry, looked up): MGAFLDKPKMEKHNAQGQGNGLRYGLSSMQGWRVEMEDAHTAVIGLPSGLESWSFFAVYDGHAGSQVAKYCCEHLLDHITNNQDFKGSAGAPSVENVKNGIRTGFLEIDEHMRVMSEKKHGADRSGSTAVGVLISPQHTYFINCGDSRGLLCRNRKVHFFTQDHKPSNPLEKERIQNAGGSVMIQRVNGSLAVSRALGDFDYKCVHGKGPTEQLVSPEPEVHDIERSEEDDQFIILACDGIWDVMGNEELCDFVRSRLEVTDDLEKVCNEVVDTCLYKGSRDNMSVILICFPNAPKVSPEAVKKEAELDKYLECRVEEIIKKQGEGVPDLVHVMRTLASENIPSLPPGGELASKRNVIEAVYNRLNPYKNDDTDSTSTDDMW
In short: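 Cell-free recombinant PPM1A phosphatase assay with fluorescent substrate, read 1 h after dosing by electrophoretic mobility shift. Chemicals screened in duplicate at 25 uM, then in concentration-response up to 50 uM; loss of activity versus DMSO.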

[7] = biological target: human Protein Tyrosine Phosphatase Non-receptor Type 6 (PTPN6), PTPN6 (gene 5777) (UniProt P29350); assay: NVS_ENZ_hPTPN6: NovaScreen (NVS) Enzymatic Assay for human Protein Tyrosine Phosphatase Non-receptor Type 6 (PTPN6) (AID 2283210)
In short: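 Cell-free assay with recombinant PTPN6 expressed in SF9 cells, fluorescent substrate, product separated from substrate by electrophoretic mobility shift; read 1.33 hours after dosing. Primary screen in duplicate at 25 uM, actives retested in concentration series; DMSO baseline.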

[8] = biological target: Tyrosine-protein phosphatase non-receptor type 13 (Homo sapiens) (UniProt Q12923); assay: NVS_ENZ_hPTPN13: NovaScreen (NVS) Enzymatic Assay for human Protein Tyrosine Phosphatase Non-receptor Type 13 (PTPN13) (AID 2283205)
In short: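 Cell-free assay of recombinant human PTPN13 with a fluorescent substrate, product separated by electrophoretic mobility shift and read 0.5 h after dosing. Primary screen at 25 uM in duplicate, then concentration-response up to 50 uM. Loss of signal fitted against DMSO.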

[9] = biological target: Tyrosine-protein phosphatase non-receptor type 11 (Homo sapiens) (UniProt Q06124); assay: NVS_ENZ_hPTPN11: NovaScreen (NVS) Enzymatic Assay for human Protein Tyrosine Phosphatase Non-receptor Type 11 (PTPN11) (AID 2283202)
In short: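 Recombinant human PTPN11 activity on a fluorescent substrate, with substrate/product separated by electrophoretic mobility shift; read 0.5 h after dosing, loss of signal vs DMSO. Duplicate 25 uM screen, then concentration-response up to 50 uM.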

[10] = biological target: human Protein Tyrosine Phosphatase Non-receptor Type 9 (PTPN9), PTPN9 (gene 5780) (UniProt P43378); assay: NVS_ENZ_hPTPN9: NovaScreen (NVS) Enzymatic Assay for human Protein Tyrosine Phosphatase Non-receptor Type 9 (PTPN9) (AID 2283209)
Chain of human Protein Tyrosine Phosphatase Non-receptor Type 9 (PTPN9), PTPN9 (gene 5780) (P43378 whole entry, looked up): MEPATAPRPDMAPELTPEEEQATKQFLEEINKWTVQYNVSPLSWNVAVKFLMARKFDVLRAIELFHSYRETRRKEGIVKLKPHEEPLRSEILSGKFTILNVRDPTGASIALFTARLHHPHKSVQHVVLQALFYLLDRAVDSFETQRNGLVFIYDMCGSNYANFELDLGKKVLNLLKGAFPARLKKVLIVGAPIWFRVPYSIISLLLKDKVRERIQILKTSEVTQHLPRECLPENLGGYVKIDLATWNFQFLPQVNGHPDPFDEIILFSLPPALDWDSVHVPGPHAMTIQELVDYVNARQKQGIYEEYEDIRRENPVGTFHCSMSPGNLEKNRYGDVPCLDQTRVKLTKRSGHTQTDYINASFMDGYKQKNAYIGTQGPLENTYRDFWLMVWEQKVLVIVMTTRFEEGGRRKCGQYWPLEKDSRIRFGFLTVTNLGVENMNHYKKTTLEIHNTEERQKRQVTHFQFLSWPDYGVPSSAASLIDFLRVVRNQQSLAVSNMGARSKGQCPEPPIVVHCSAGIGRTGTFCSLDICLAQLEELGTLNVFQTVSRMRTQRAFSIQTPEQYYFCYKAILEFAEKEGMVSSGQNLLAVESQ
In short: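 Sf9-expressed enzyme in a cell-free assay, fluorescence read 1.33 h after dosing with mobility-shift separation of substrate and product. Tested at 25 uM in duplicate, then up to 50 uM; signal loss versus DMSO.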

With `CC[C@H](C)[C@@H](C(=O)O)n1sc2ccccc2c1=O` as the compound, how does the outcome [1] read?
Its outcome is “inactive”.

`CCC(=C(c1ccc(O)cc1)c1ccc(OCCN(C)C)cc1)c1ccccc1` was tested. Which outcome [2] did it give?
The outcome was “inactive”.

With `O=c1c(-c2ccc(O)cc2)coc2cc(O)ccc12` as the compound, how does the outcome [3] read?
Its outcome is “inactive”.

What about the outcome [4] of the same compound?
The outcome was “inactive”.

For `CCCOC(=O)c1ccc(O)cc1`, which outcome [5] is on record?
The outcome was “inactive”.

How did the outcome [6] turn out when `COC(=O)CCCCC(=O)OC` was run?
Its outcome is “inactive”.

Which outcome [7] does the source give for `COc1ccc([N+](=O)[O-])cc1N` here?
The outcome was “inactive”.

`CCCOc1sc(C(=O)N2CCC(c3cc(CN)ccc3F)CC2)c(C)c1Br` was tested. Which outcome [6] did it give?
Its outcome is “inactive”.

`CCN(CC)CCNc1ccc(CNC=O)c2sc3ccc(OC)cc3c(=O)c12` was tested. Which outcome [5] did it give?
Its outcome is “inactive”.

And the outcome [8]?
The outcome was “inactive”.

How did the outcome [2] turn out when `CCCCCCCC(=O)O` was run?
Its outcome is “inactive”.

With `CCCCCCCCCCCCc1ccccc1S(=O)(=O)O` as the compound, how does the AC50 [6] read?
Its AC50 is 30.2 µM (active).

What about the AC50 [2] of the same compound?
The AC50 was 15.5 µM (active).

And the AC50 [9]?
Its AC50 is 13.3 µM (active).

And the AC50 [3]?
Its AC50 is 11.3 µM (active).

What about the AC50 [8] of the same compound?
Its AC50 is 21.1 µM (active).

And the AC50 [4]?
The AC50 was 38.2 µM (active).

And the AC50 [1]?
The AC50 was 19.8 µM (active).

And the AC50 [10]?
The AC50 was 4.22 µM (active).

And the AC50 [7]?
The AC50 was 13.4 µM (active).

With `NC(=O)N(O)[C@@H]1C=C[C@H](Oc2cccc(Oc3ccc(F)cc3)c2)C1` as the compound, how does the outcome [6] read?
The outcome was “inactive”.

And the outcome [10]?
The outcome was “inactive”.

`ClC1=C(Cl)C(Cl)(Cl)C(Cl)=C1Cl` was tested. Which outcome [9] did it give?
Its outcome is “inactive”.

And the outcome [3]?
The outcome was “inactive”.

What about the outcome [1] of the same compound?
The outcome was “inactive”.

For `CN1CCC[C@H]1c1cccnc1`, which outcome [5] is on record?
Its outcome is “inactive”.

And the outcome [1]?
The outcome was “inactive”.

How did the outcome [5] turn out when `N#C[C@@H]1CC(F)(F)CN1C(=O)CNC1CC2CCC(C1)N2c1ncccn1` (some centres not stated) was run?
The outcome was “inactive”.

What about the outcome [1] of the same compound?
Its outcome is “inactive”.

How did the outcome [6] turn out when `CCCCCCC(=O)O` was run?
Its outcome is “inactive”.

How did the outcome [4] turn out when `CC(=O)CC(C)(C)O` was run?
The outcome was “inactive”.

Which results are given for `COCC(C)OCC(C)O` (configuration not stated)?
outcome [3]: inactive; outcome [8]: inactive; outcome [1]: inactive; outcome [10]: inactive

Which outcome [5] does the source give for `CCCCOCCO` here?
Its outcome is “inactive”.

With `CC(C)(C)c1cccc(C(C)(C)C)c1O` as the compound, how does the outcome [5] read?
Its outcome is “inactive”.
